Shown are actives, neighbours in structure and some others; about 19% of the full set was active somewhere.
TDP1 cell noCPT: qHTS for Inhibitors of human tyrosyl-DNA phosphodiesterase 1 (TDP1): qHTS in cells in absence of CPT; DT40 Tdp1-/- hTDP1 cells, no CPT, ATP luminescence, 48 h; Potency, µM (top dose mostly 46.2 µM), inactives show top-dose activity change, negative = growth inhibition, usual class: inhibitors; actives 15% (n = 420,000); AID 686978, 2013; also: potency is read from the fitted curve at half-maximal effect; % is scaled to controls: 0 for no effect and ±100 for the full control effect; nearly all actives have a fitted effect of over 55% in size
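Chicken DT40 Tdp1-/- cells stably complemented with human TDP1 were seeded at 400 cells/well with DMSO in place of 20 nM camptothecin. After compound pinning, cells grew at least 48 hr at 37 °C; viability read by CellTiter-Glo luminescence.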
TDP1 cell CPT: growth inhibition of DT40 Tdp1-/-;hTDP1 cells with camptothecin (screen for TDP1 inhibitors); Potency, µM (series often up to 46.2 µM), for inactives: at the top dose activity change, negative = growth inhibition, usual class: inhibitors; chicken DT40 Tdp1-/-;hTDP1 cells + 20 nM CPT, ATP luminescence, 48 h; actives 12% (n = 420,000); also: potency is read from the fitted curve at half-maximal effect; % is scaled to controls: 0 for no effect and ±100 for the full control effect; nearly all actives have a fitted effect of over 55% in size
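Chicken DT40 Tdp1-/- cells complemented with human TDP1, 400 cells/well, exposed to compounds plus 20 nM camptothecin for at least 48 h at 37 C; viability read as ATP content by CellTiter-Glo luminescence.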
TDP1 block: TDP1 (human) enzyme inhibition; Q9NUW8; recombinant TDP1, AlphaScreen DNA substrate cleavage; Potency, µM (series often up to 130 µM), without a hit: top-dose activity change, negative = inhibition, actives largely listed as inhibitors; actives 0.28% (n = 350,000); AID 485290; also: potency is read from the fitted curve at half-maximal effect; % is scaled to controls: 0 for no effect and ±100 for the full control effect; nearly all actives have a fitted effect of over 40% in size
Target sequence (Q9NUW8 whole entry, looked up): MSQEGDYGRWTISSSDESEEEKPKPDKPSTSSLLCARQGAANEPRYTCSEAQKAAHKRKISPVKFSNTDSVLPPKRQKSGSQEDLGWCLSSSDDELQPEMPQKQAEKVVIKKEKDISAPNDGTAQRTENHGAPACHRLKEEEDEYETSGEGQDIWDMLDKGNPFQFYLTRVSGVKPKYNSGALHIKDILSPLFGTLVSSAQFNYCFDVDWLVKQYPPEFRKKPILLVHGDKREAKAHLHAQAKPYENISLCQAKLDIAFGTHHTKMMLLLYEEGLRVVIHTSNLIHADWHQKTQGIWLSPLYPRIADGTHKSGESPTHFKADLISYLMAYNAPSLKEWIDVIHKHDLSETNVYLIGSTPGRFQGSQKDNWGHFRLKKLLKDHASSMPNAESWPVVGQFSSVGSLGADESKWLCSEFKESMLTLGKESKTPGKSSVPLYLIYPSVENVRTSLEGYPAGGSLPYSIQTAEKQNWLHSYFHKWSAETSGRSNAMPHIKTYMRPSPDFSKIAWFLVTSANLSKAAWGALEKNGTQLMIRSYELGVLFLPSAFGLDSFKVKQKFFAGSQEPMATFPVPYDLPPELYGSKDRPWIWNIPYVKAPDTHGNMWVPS
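Steps: enzyme plus compound, 15 min RT; add biotin/phosphotyrosine-FITC oligonucleotide (15 nM final), react 5 min; add donor/acceptor beads (10 ug/ml final), 10 min; read AlphaScreen. Tdp1 at 1 nM final.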
HepG2 tox: kills HepG2 cells in TGF-b inhibitor counter-screen; HepG2 CAGA-GFP viability, ATP luminescence, 18 h; Potency, µM (doses to about 46.1 µM), inactives show at the highest dose activity change, negative = cytotoxicity, hits mostly cytotoxic; actives 0.76% (n = 410,000); AID 588856; also: potency is read from the fitted curve at half-maximal effect
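HepG2 CAGA-GFP cells (1000/well, DMEM with 1% FBS) received compound, then TGF-beta at 500 pg/mL final, and were incubated 18 hours at 37 degrees C. Viability was read by CellTiter-Glo luminescence. Media-only wells were set as complete cell-killing and DMSO as no toxicity.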
IL1B secr inh: inflammasome signaling inhibition, IL-1 beta readout; actives 4.7% (n = 360,000); activity change, % at 57.5 µM; THP-1 LPS/ATP IL-1B secretion, AlphaLISA, 16 h; active compounds read low; AID 743279; in the data active = activity change below about -50%; inconclusive = mostly about -30% to -49%; also: % is scaled to controls: 0 for no effect and ±100 for the full control effect
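Secreted IL-1B measured by AlphaLISA bead assay after 16 h compound exposure of THP-1 cells; compounds (final up to 57.5 uM) added 1 h before LPS (250 ng/mL) and ATP (1.25 mM) stimulation; lower signal means less secretion.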
TGFb inhibitor: blocks TGF-b signaling; HepG2 CAGA-GFP TGF-b/SMAD3 reporter, GFP fluorescence, 18 h; TGF-beta stimulated, 500 pg/mL final; Potency, µM (titrated, usually from 46.1 µM), for the others: top-dose activity, negative = inhibition, usual class: inhibitors; actives 1.2% (n = 410,000); also: potency is read from the fitted curve at half-maximal effect; % is scaled to controls: 0 for no effect and ±100 for the full control effect; nearly all actives have a fitted effect of over 65% in size
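First, reporter cells (HEPG2 CAGA-GFP) rested 2 h at 37 degrees C. Next, compounds were pinned in and TGF-beta added to 500 pg/mL final. After 18 h, GFP was imaged per cell and summed per well.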
Starred values were filed as active, the others as inactive; ? = inconclusive; · = not tested or not shown; [ ] = remark or other dose. Unless noted, calls follow the shape of the dose curve; as a rule, active = well fitted curve in the direction sought with a large enough effect; inconclusive = small, poorly fitted or top-dose-only effect, or another doubt; inactive = no such curve, though single readings can be large; an effect the other way counts as inactive or inconclusive.

SMILES	TDP1 cell noCPT	TDP1 cell CPT	TDP1 block	HepG2 tox	IL1B secr inh	TGFb inhibitor
Cc1cc(C)cc(NC(=O)CSc2nnc(-c3ccc(S(=O)(=O)N4CCCC4)cc3)o2)c1	-14.4%	-22.3%	9.5%	-18.4%	0.0	-13.9%
CCCCNC(=O)CN(Cc1ccco1)S(=O)(=O)c1ccc(C(C)=O)cc1	?	-29.3%	0.7%	0.3%	-6.9	0.6%
Cc1cc(C)n(C(=O)COc2ccccc2[N+](=O)[O-])n1	-3.3%	-3.1%	0.0%	-16.2%	-10.3	-1.9%
Cc1ccc(-n2c(C)cc(/C=N/NC(N)=S)c2C)cc1	3.66µM*	3.66µM*	8.2%	5.3%	34.1	0.0%
CCCCc1nn2c(=O)cc(COC(=O)c3cccc(Cl)c3)nc2s1	-26.7%	?	1.9%	-0.6%	·	?
CN(c1ccccc1)S(=O)(=O)c1cccc(NC(=O)CSc2ncn[nH]2)c1	5.8µM*	8.2µM*	6.9%	2.3%	22.5	6.4%
N#CCSc1nnc(COc2cccc3ccccc23)n1-c1ccccc1	20.6µM*	16.4µM*	5.7%	-32.0%	-67.8*	?
OC/C(Br)=C(\Br)CO	1.1%	5.0%	-0.9%	6.0%	21.3	2.8%
CC1CCCC(C)N1C(=O)c1ccc(CS(=O)(=O)c2ccccc2)cc1 (stereo not drawn)	14.6µM*	?	5.0%	18.1%	24.3	6.3%
Clc1cccc(Cl)c1CO/N=C/c1c(-c2ccccc2)nc2n1CCS2	20.6µM*	18.4µM*	9.9%	-9.8%	-15.4	?
Cc1cccc(Cn2c(SCc3ccc(C(=O)NCc4ccccc4F)cc3)nc3cccnc32)c1	20.6µM*	?	9.9%	-40.3%	·	?
COc1ccc(Cl)cc1NC(=O)c1ccc2c(SCC(=O)O)c3c(nc2c1)CCCC3	29.5%	0.1%	3.1%	-6.3%	?	-16.3%
Clc1ccc(Nc2nc(N3CCOCC3)nc(N3CCOCC3)n2)cc1Cl	9.2µM*	?	-1.0%	-5.8%	-28.2	-13.8%
Cc1c(C(=O)N2CCCCCC2)c(S(=O)(=O)NCc2ccccc2)c(C)n1C	-16.6%	0.5%	3.2%	-12.5%	·	-0.1%
CCc1ccc2oc(C(=O)N3CCN(c4ccc(OC)cc4)CC3)cc(=O)c2c1	?	10.9%	·	0.4%	-84.4*	5.2%
CC(C)[C@H](NC(=O)[C@@H]1CSC2c3ccccc3C(=O)N21)C(=O)NC1CCCCC1 (stereo partly drawn)	?	?	2.3%	7.1%	30.1	-5.4%
CCCc1cc(=O)oc2cc(C)cc(OCC(=O)NCc3cccnc3)c12	-4.2%	-2.1%	1.5%	2.2%	-12.2	12.5%
COc1ccc(N(CC(=O)NCc2ccccc2Cl)S(=O)(=O)c2c(C)nn(C)c2C)cc1	?	-5.6%	2.3%	-7.2%	·	?
O=C(N/N=C/c1c(Cl)[nH]c2ccccc12)c1ccc2c(c1)OCCO2	?	?	0.0%	-43.3%	-56.9*	0.0%
COC(=O)NC(CC(C)=O)c1ccc(F)cc1 (stereo not drawn)	·	·	2.6%[21 µM]	·	·	·
O=C(N/N=C/c1ccc([N+](=O)[O-])o1)c1cc2c(ccc3ccccc32)o1	?	10.3µM*	0.0%	-18.9%	-13.1	-7.6%
O=C(Oc1cccc2ccccc12)c1ccccc1	?	3.7%	·	-5.2%	-5.6	1.4%
CCc1ccc(S(=O)(=O)Nc2cc3c(cc2C)n(C)c(=O)n3C)cc1	2.91µM*	5.17µM*	1.4%	-26.4%	28.6	-11.9%
O=C(NCCCN1CCOCC1)c1cc(Cl)ccc1OCc1ccccc1	-19.2%	-18.8%	4.4%	12.1%	0.0	?
COc1ccc2cc1Oc1cc3c(cc1OC)CC[N+](C)(C)[C@H]3Cc1ccc(cc1)Oc1c(OC)c(OC)cc3c1[C@@H](C2)[N+](C)(C)CC3	?	17.4%	·	·	·	·
SMILES	TDP1 cell noCPT	TDP1 cell CPT	TDP1 block	HepG2 tox	IL1B secr inh	TGFb inhibitor
COC(=O)C/C=C\[C@@H](C)[C@@H]1C=C[C@H](OC(C)=O)[C@H](COC(C)=O)O1	·	·	-1.6%[21 µM]	·	·	·
Cc1cccc(NC(=O)c2oc(=O)c3ccccc3c2-c2ccccc2)c1C	11.6µM*	10.3µM*	-2.6%	-8.1%	-11.0	-13.5%
CCC(=NCCc1c(C)[nH]c2ccc(C)cc12)C1=C(O)CC(c2ccccc2)CC1=O (stereo not drawn)	0.82µM*	0.581µM*	7.0%	-14.9%	2.3	?
CN(Cc1ccccc1)/[N+]([O-])=N/Oc1ccc([N+](=O)[O-])cc1[N+](=O)[O-]	·	·	·	-95.0%	·	?
CCOc1ccc(NC(=O)CNC(=O)c2nn(-c3ccc(OC)c(OC)c3)c(=O)c3ccccc23)cc1	-24.6%	-23.1%	0.3%	9.5%	-2.0	-14.7%
COc1ccc(CN2C(=O)C(NC(=O)c3ccc(C)cc3)(C(F)(F)F)N=C2c2ccccc2)cc1 (stereo not drawn)	23.1µM*	23.1µM*	5.8%	-13.3%	·	?
CCCCn1c(N)c(N(CC(C)C)C(=O)C2=COCCO2)c(=O)[nH]c1=O	3.3%	4.6%	0.5%	-15.5%	11.6	-4.3%
CCc1cccc2c(C(=O)COC(=O)[C@@H]3CC(O)CN3S(=O)(=O)c3ccccc3[N+](=O)[O-])c[nH]c12 (stereo partly drawn)	20.6µM*	23.1µM*	2.4%	-1.7%	-76.4*	-0.5%
CCCc1cc(=O)oc2cc(C)cc(O)c12	18.4µM*	?	4.7%	-33.5%	-19.6	-48.2%
COc1ccc(NS(=O)(=O)c2ccc(C(=O)N(C)Cc3ccc(C)o3)cc2)cc1	14.6µM*	13µM*	5.6%	-17.5%	-10.7	-22.4%
C[C@@H]1CCC2[C@](C)(CO)[C@@H](O)CC[C@]2(C)[C@@]12CC[C@@](CO)(CC(=O)O)O2 (stereo partly drawn)	-4.3%	4.1%	·	7.0%	-2.7	16.9%
CC(C)(C)NC(=O)NC(=O)CN1C(=O)NC(C)(c2ccccc2)C1=O (stereo not drawn)	?	-23.8%	5.2%	3.5%	13.4	0.8%

High-throughput results as filed in PubChem.
